# Laboratory results from PubChem BioAssay AID1494157 (National Center for Advancing Translational Sciences (NCATS), 2020).
# Results filed as inconclusive are left out. The source made the active and inactive calls. The call rests on the fitted dose curve.
# Assay: Confirmatory qHTS for inhibitors of MERS-S pseudo-typed particle cell entry
# Settings: MERS-S pseudotyped particle entry, luciferase reporter; series mostly up to 57.1 µM
SMILES,Potency,"activity change, negative = inhibition"
C=CC1(C)CC(=O)C2(O)C(C)(O1)C(OC(C)=O)C(OC(=O)CCN(C)C)C1C(C)(C)CCC(O)C12C (centres undefined),inactive,–
COc1cccc2c1C(=O)c1c(O)c3c(c(O)c1C2=O)C[C@@](O)(C(=O)CO)CC3OC1CC(N2CCOC(OC)C2)C(O)C(C)O1 (some centres undefined),0.215 µM (active),–
CCCCCCCCCCCCOCCOCCOCCOCCOCCOCCOCCOCCOCCO,7.64 µM (active),–
CC(=O)N1CCN(c2ccc(OC[C@H]3CO[C@](Cn4ccnc4)(c4ccc(Cl)cc4Cl)O3)cc2)CC1,7.64 µM (active),–
CO[C@@]12[C@H](COC(N)=O)C3=C(C(=O)C(C)=C(N)C3=O)N1C[C@@H]1N[C@@H]12,0.961 µM (active),–
c1ccc2c(c1)Sc1ccccc1N2CC1CN2CCC1CC2 (centres undefined),12.1 µM (active),–
COc1cc([C@@H]2c3cc4c(cc3C(O[C@@H]3O[C@@H]5CO[C@@H](c6cccs6)OC5[C@H](O)[C@H]3O)C3COC(=O)[C@@H]32)OCO4)cc(OC)c1O (some centres undefined),0.271 µM (active),–
CCn1cc(C(=O)O)c(=O)c2cc(F)c(N3CCNC(C)C3)c(F)c21 (centres undefined),inactive,–
C[C@]12CC[C@H](O)C[C@H]1CCC1C2CC[C@]2(C)[C@@H](c3ccc(=O)oc3)C[C@H]3O[C@]132 (some centres undefined),3.83 µM (active),–
COc1ccc(Cc2nccc3cc(OC)c(OC)cc23)cc1OC,4.82 µM (active),–
CCCCc1oc2ccccc2c1C(=O)c1cc(I)c(OCCN(CC)CC)c(I)c1,10.8 µM (active),–
CC(=O)OCC1=C(C(=O)O)N2C(=O)[C@@H](NC(=O)Cc3cccs3)[C@H]2SC1,inactive,–
COc1cc(NS(C)(=O)=O)ccc1Nc1c2ccccc2nc2ccccc12,1.36 µM (active),–
COc1cc2nccc(Oc3ccc(NC(=O)C4(C(=O)Nc5ccc(F)cc5)CC4)cc3)c2cc1OC,12.1 µM (active),–
CN1CCC(=C2c3ccccc3CCc3sccc32)CC1,15.2 µM (active),–
COc1cc(N)c(Cl)cc1C(=O)NC1CCN(CCCOc2ccc(F)cc2)CC1OC (centres undefined),15.2 µM (active),–
Cc1nnc2n1-c1sc(CCc3ccc(CC(C)C)cc3)cc1C(c1ccccc1Cl)=NC2C (centres undefined),27.1 µM (active),–
CN1CC[C@H](CN2c3ccccc3Sc3ccccc32)C1,15.2 µM (active),–
COc1cc2nccc(Oc3ccc(NC(=O)NC4CC4)c(Cl)c3)c2cc1C(N)=O,17.1 µM (active),–
C[n+]1c2cc(N)ccc2cc2ccc(N)cc21 (tested in a mixture with another compound),1.92 µM (active),–
CN1CCC(=C2c3ccccc3C=Cc3ccccc32)CC1,19.2 µM (active),–
C/C=C(/C)C(=O)O[C@H]1C(C)=CC23C(=O)C(C=C(CO)[C@@H](O)[C@]12O)[C@H]1[C@@H](C[C@H]3C)C1(C)C (some centres undefined),inactive,–
COC(=O)C1=C(C)NC(C)=C(C(=O)OCC(C)C)C1c1ccccc1[N+](=O)[O-] (centres undefined),19.2 µM (active),–
Cc1cc(-n2c(=O)[nH]c(=O)n(C)c2=O)ccc1Oc1ccc(S(=O)(=O)C(F)(F)F)cc1,6.81 µM (active),–
CC(C)OC(=O)[C@H](C)N[P@](=O)(CO[C@H](C)Cn1cnc2c(N)ncnc21)Oc1ccccc1,0.0152 µM (active),–
NCCNc1ccc(NCCN)c2c1C(=O)c1ccncc1C2=O,19.2 µM (active),–
CCCCN=C(N)N=C(N)N,inactive,–
CCOc1cc2ncc(C#N)c(Nc3ccc(OCc4ccccn4)c(Cl)c3)c2cc1NC(=O)/C=C/CN(C)C,–,-18.9% [at 11.2 µM] (inactive)
Nc1nc(Cl)nc2c1ncn2C1CC(O)C(CO)O1 (centres undefined),12.1 µM (active),–
